Test results: PubChem BioAssay (NCATS)
Records with an inconclusive call do not appear. Calls of active or inactive are those of the source. Calls come from the whole dose curve; as a rule, active = well fitted curve in the direction sought with a large enough effect; inconclusive = small, poorly fitted or top-dose-only effect, or another doubt; inactive = no such curve, though single readings can be large; an effect the other way counts as inactive or inconclusive.

Tests used:
[1] = qHTS of pediatric cancer cell lines to identify multiple opportunities for drug repurposing: Primary screen for U-2 OS cells (AID 1347096); note: nearly all actives have a fitted effect of over 50% in size
Method in brief: (§1)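 Cells (500-1,000/well) rested 5 h, then received compounds for 48 h; metabolically active cells were measured by CellTiter-Glo luminescence. Final concentrations spanned up to 46 µM (MIPE, 11-point) or 0.59 nM-46 µM (NPC, 8-point) in primary screens, 11-point in follow-ups.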

[2] = qHTS of pediatric cancer cell lines to identify multiple opportunities for drug repurposing: Primary screen for Saos-2 cells (AID 1347097); note: nearly all actives have a fitted effect of over 40% in size
Method in brief: (§2)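 ATP-based luminescence (CellTiter-Glo) quantifies viability after a 48-hour exposure. Compounds are dosed across 8 or 11 final concentrations; DMSO and 2.3 µM bortezomib serve as controls.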

[3] = qHTS of pediatric cancer cell lines to identify multiple opportunities for drug repurposing: Primary screen for SK-N-SH cells (AID 1347098); note: nearly all actives have a fitted effect of over 65% in size
Method in brief: as §1

[4] = qHTS of pediatric cancer cell lines to identify multiple opportunities for drug repurposing: Primary screen for NB1643 cells (AID 1347099); note: nearly all actives have a fitted effect of over 50% in size
Method in brief: as §2

[5] = qHTS of pediatric cancer cell lines to identify multiple opportunities for drug repurposing: Primary screen for LAN-5 cells (AID 1347100)
Method in brief: as §1

[6] = qHTS of pediatric cancer cell lines to identify multiple opportunities for drug repurposing: Primary screen for BT-12 cells (AID 1347101); note: nearly all actives have a fitted effect of over 25% in size
Method in brief: as §1

[7] = qHTS of pediatric cancer cell lines to identify multiple opportunities for drug repurposing: Primary screen for Rh18 cells (AID 1347102); note: nearly all actives have a fitted effect of over 65% in size
Method in brief: as §1

[8] = qHTS of pediatric cancer cell lines to identify multiple opportunities for drug repurposing: Primary screen for OHS-50 cells (AID 1347103); note: nearly all actives have a fitted effect of over 40% in size
Method in brief: as §1

[9] = qHTS of pediatric cancer cell lines to identify multiple opportunities for drug repurposing: Primary screen for MG 63 (6-TG R) cells (AID 1347105); note: nearly all actives have a fitted effect of over 50% in size
Method in brief: as §2

[10] = qHTS of pediatric cancer cell lines to identify multiple opportunities for drug repurposing: Primary screen for control Hh wild type fibroblast cells (AID 1347106); note: nearly all actives have a fitted effect of over 55% in size
Method in brief: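 Viability after 48 h compound treatment at 37C, 500-1,000 cells/well, read as ATP luminescence with CellTiter-Glo. Primary screens used 11-point (MIPE, 0.78 nM-46 µM) or 8-point (NPC, 0.59 nM-46 µM) final concentrations; follow-up screens used 11-point dilutions.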

[11] = qHTS of pediatric cancer cell lines to identify multiple opportunities for drug repurposing: Primary screen for Rh30 cells (AID 1347107); note: nearly all actives have a fitted effect of over 75% in size
Method in brief: as §1

[12] = qHTS of pediatric cancer cell lines to identify multiple opportunities for drug repurposing: Primary screen for Rh41 cells (AID 1347108); note: nearly all actives have a fitted effect of over 70% in size
Method in brief: as §2

[13] = qHTS of pediatric cancer cell lines to identify multiple opportunities for drug repurposing: Primary screen for RD cells (AID 1347104); note: nearly all actives have a fitted effect of over 55% in size
Method in brief: as §2

[14] = qHTS of pediatric cancer cell lines to identify multiple opportunities for drug repurposing: Confirmatory screen for BT-12 cells (AID 1347112); note: nearly all actives have a fitted effect of over 55% in size
Method in brief: as §1

[15] = qHTS of pediatric cancer cell lines to identify multiple opportunities for drug repurposing: Confirmatory screen for DAOY cells (AID 1347114); note: nearly all actives have a fitted effect of over 65% in size
Method in brief: (§3)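 Viability measured as metabolically active cells via CellTiter-Glo luminescence following 48 hours of compound exposure, 11-point dilutions in confirmatory testing. 500-1,000 cells/well plated 5 hours before dosing; controls were DMSO and 2.3 µM bortezomib.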

[16] = qHTS of pediatric cancer cell lines to identify multiple opportunities for drug repurposing: Confirmatory screen for NB1643 cells (AID 1347109); note: nearly all actives have a fitted effect of over 45% in size
Method in brief: as §1

[17] = qHTS of pediatric cancer cell lines to identify multiple opportunities for drug repurposing: Confirmatory screen for A673 cells (AID 1347110);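 note: cells exposed to compound for 48 h before the viability read; nearly all actives have a fitted effect of over 65% in size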
Method in brief: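 qHTS titration format: primary MIPE 0.78 nM-46 µM (11 pts), NPC 0.59 nM-46 µM; confirmation 11 pts. 48 h, CTG luminescence.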

[18] = qHTS of pediatric cancer cell lines to identify multiple opportunities for drug repurposing: Confirmatory screen for SJ-GBM2 cells (AID 1347116); note: nearly all actives have a fitted effect of over 60% in size
Method in brief: as §3

[19] = qHTS of pediatric cancer cell lines to identify multiple opportunities for drug repurposing: Confirmatory screen for BT-37 cells (AID 1347117); note: nearly all actives have a fitted effect of over 55% in size
Method in brief: as §1

[20] = qHTS of pediatric cancer cell lines to identify multiple opportunities for drug repurposing: Confirmatory screen for TC32 cells (AID 1347118)
Method in brief: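 qHTS, TC32, 48 h drug treatment, CellTiter-Glo luminescence as a proxy for metabolically active cells; primary top concentration 46 µM (MIPE 11-pt, NPC 8-pt); confirmatory 11-pt.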

Measured: Potency
Potency is the fitted concentration of half-maximal effect.

CC(C)(C)NC[C@H](O)c1ccc(O)cc1Cl
not listed: [13] | [14] | [15] | [16] | [17] | [18] | [19] | [20]
inactive: all other assays above

CCCCCCCCCC(CC)c1ccc(S(=O)(=O)O)cc1 (stereo unspecified)
active: [2] 30600 nM
not listed: [8] | [14] | [15] | [16] | [17] | [18] | [19] | [20]
inactive: all other assays above

Oc1ccc2c3c1O[C@H]1c4[nH]c5c(c4C[C@@]4(O)[C@@H](C2)N(CC2CC2)CC[C@]314)C[C@@]1(O)[C@H]2Cc3ccc(O)c4c3[C@@]1(CCN2CC1CC1)[C@H]5O4
not listed: [14] | [15] | [16] | [17] | [18] | [19] | [20]
inactive: all other assays above

O=[N+]([O-])c1c(Cl)c(Cl)cc(Cl)c1Cl
not listed: [16] | [17] | [18] | [19] | [20]
inactive: all other assays above

CC(C)(O)C=CC(=O)[C@](C)(O)[C@H]1[C@H](O)C[C@]2(C)[C@@H]3CC=C4[C@@H](C=C(O)C(=O)C4(C)C)[C@]3(C)C(=O)C[C@@]12C
active: [1] 148 nM | [2] 105 nM | [3] 152 nM | [4] 37.2 nM | [5] 74.3 nM | [6] 243 nM | [7] 52.6 nM | [8] 137 nM | [13] 166 nM | [9] 29.6 nM | [11] 8330 nM | [12] 469 nM | [16] 117 nM | [17] 5220 nM | [14] 1310 nM | [15] 165 nM | [18] 1650 nM | [19] 827 nM | [20] 827 nM

O=S(=O)(F)Cc1ccccc1
inactive: [1] | [2] | [3] | [4] | [5] | [6] | [7] | [8] | [13] | [10] | [12]

O=[N+]([O-])c1ccc([As](=O)(O)O)cc1
not listed: [13] | [14] | [15] | [16] | [17] | [18] | [19] | [20]
inactive: all other assays above

CC[C@@H]1[C@@H](C)O[C@@](O)([C@@H](C)[C@H](O)[C@H](C)[C@H]2OC(=O)C=CC=C[C@@H](C)[C@@H]([C@@H](C)[C@@H](O)[C@H](C)[C@@]3(O)C[C@H](O[C@H]4C[C@H](O)[C@H](O)[C@H](C)O4)[C@H](CC)[C@@H](C)O3)OC(=O)C=CC=C[C@@H]2C)C[C@H]1O[C@H]1C[C@H](O)[C@H](O)[C@H](C)O1
active: [1] 935 nM | [2] 372 nM | [3] 21500 nM | [4] 833 nM | [5] 372 nM | [6] 863 nM | [7] 590 nM | [8] 306 nM | [13] 264 nM | [9] 590 nM | [10] 9350 nM | [12] 743 nM
inactive: [16] | [14] | [18] | [19] | [20]

CC(C)N[C@@H]1CCn2c(=O)[nH]c3cccc(c32)[C@@H]1O
active: [1] 11800 nM | [2] 5260 nM | [3] 8570 nM | [4] 4180 nM | [5] 743 nM | [6] 3060 nM | [7] 4690 nM | [8] 1370 nM | [13] 3720 nM | [10] 11800 nM | [11] 1480 nM
inactive: [9] | [16] | [14] | [15] | [18] | [19]

CC(C)NCC(O)c1ccc([N+](=O)[O-])cc1 (stereo unspecified)
not listed: [11] | [14] | [15] | [16] | [17] | [18] | [19] | [20]
inactive: all other assays above

Cc1ccc(Cl)c(O)c1
not listed: [14] | [15] | [16] | [17] | [18] | [19] | [20]
inactive: all other assays above

CC(Cc1ccc(O)cc1)NCC(O)c1cc(O)cc(O)c1 (stereo unspecified)
not listed: [14] | [15] | [16] | [17] | [18] | [19] | [20]
inactive: all other assays above

O=C(O)c1cc(Oc2ccc(C(F)(F)F)cc2Cl)ccc1[N+](=O)[O-]
not listed: [13] | [14] | [15] | [16] | [17] | [18] | [19] | [20]
inactive: all other assays above

CC=C(C)C(=O)O[C@H]1C(C)=C2[C@@H]3OC(=O)[C@@](C)(O)[C@@]3(O)[C@@H](OC(=O)CCC)C[C@](C)(OC(C)=O)[C@@H]2[C@@H]1OC(=O)CCCCCCC
inactive: [16] | [17] | [15] | [19] | [20]
active: [1] 296 nM | [2] 74.3 nM | [3] 136 nM | [4] 66.2 nM | [5] 41.8 nM | [6] 48.5 nM | [7] 13.2 nM | [8] 17.2 nM | [13] 20.9 nM | [9] 118 nM | [12] 209 nM

CCCCOC(=O)c1ccccc1C(=O)OCc1ccccc1
not listed: [8] | [14] | [15] | [16] | [17] | [18] | [19] | [20]
inactive: all other assays above
